Assay outcomes: PubChem BioAssay, The Scripps Research Institute Molecular Screening Center
hcDAF-12 act = activators of H. contortus DAF-12 nuclear receptor. HEK293 hcDAF-12 lit1-tk-luc reporter, luminescence; 0% DMSO, 100% Δ7-dafachronic acid. activation, % at 6.8 µM. actives 1.4% (n = 370,000);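 active = activation above the mean of all tested compounds plus 3 SD, cut at about 5.5% in these data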;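 note: 100% = response to 3 µM Δ7-dafachronic acid high control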
ssDAF-12 act = activates DAF-12 receptor from parasite S. stercoralis; HEK293 ssDAF-12/GRIP1 lit1-tk-luc reporter, luminescence; % of 3 µM dafachronic acid response; activation, % at 6.8 µM; actives 1% (n = 370,000); AID 652126;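 active = activation above the mean over all tested compounds plus 3 SD, cut at about 0.9% in these data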;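 note: 0% = DMSO-only wells and 100% = 3 µM delta7-dafachronic acid wells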
hgDAF-12 ag = agonists of H. glycines DAF-12 nuclear receptor | HEK293 GAL4-hgDAF12 UAS-luciferase reporter, agonist luminescence; normalized to butyrate control | activation, % at 6.8 µM | actives 1.8% (n = 370,000) | AID 687014;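 active = activation above a cutoff set at the mean of all screened compounds plus 3 SD, cut at about 10% in these data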;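 note: 0% = DMSO wells and 100% = sodium butyrate wells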
DAX1 inh-1 = NR0B1 (DAX1) inhibition; P51843; inhibition, % at 6.75 µM; AID 504766; actives 0.99% (n = 340,000); HEK293 Gal4-DAX1 luciferase reporter, luminescence;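 active = inhibition above the mean over all tested compounds plus 3 SD, cut at about 4.2% in these data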;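 note: 0% = DAX1-transfected cells with DMSO and 100% = empty-vector control cells with DMSO; inhibition shows as a rise in luminescence from relieved DAX1 repression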
Target sequence (P51843 207-470 limits assumed): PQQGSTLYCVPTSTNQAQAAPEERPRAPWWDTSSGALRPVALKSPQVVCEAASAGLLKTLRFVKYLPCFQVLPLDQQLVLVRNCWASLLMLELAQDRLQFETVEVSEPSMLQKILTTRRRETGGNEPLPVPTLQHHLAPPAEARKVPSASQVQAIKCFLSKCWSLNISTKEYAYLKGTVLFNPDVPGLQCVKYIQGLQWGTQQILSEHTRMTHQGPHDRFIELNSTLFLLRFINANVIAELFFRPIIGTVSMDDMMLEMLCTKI
SMARCA2 act = SMARCA2 function activation, primary screen | MG213 cells, MMTV-luciferase reporter, dexamethasone, overnight | activation, % at 9.1 µM | actives 1% (n = 370,000); in the data active = activation above about 7.8%;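 note: 0% = vehicle wells and 100% = reference activator wells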
DAX1 inh-2 = inhibitors of DAX1 repression of SF-1 activated StAR promoter | HEK293T StAR-luciferase reporter, SF-1/DAX-1 repression relief | inhibition, % at 6.8 µM | actives 1.1% (n = 370,000) | AID 652010;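 active = inhibition above the mean over all tested compounds plus 3 SD, cut at about 3.6% in these data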;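 note: 0% = DAX-1 cells with DMSO and 100% = cells lacking DAX-1 with DMSO; higher inhibition means more luminescence from relief of DAX-1 repression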
DAX1 conf = NR0B1 (human) inhibition, confirmation; shares compounds with DAX1 inh-2; HEK293T StAR-promoter luciferase reporter, SF-1/DAX-1 repression; inhibition, % at 6.8 µM; actives 87% (n = 2,400);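 active = inhibition above the average of every tested compound plus 3 SD, cut at about 3.8% in these data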;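 note: 0% = DAX-1 cells with DMSO and 100% = no DAX-1 control cells with DMSO; active compounds raise luminescence by relieving repression of the StAR reporter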
SF1 mutant ctr = counter-screen for DAX1 inhibitors: nonselective inhibitors with SF-1 AF2 mutant | shares compounds with DAX1 inh-2 | HEK293 StAR-luciferase, luminescence | inhibition, % at 6.8 µM | actives 78% (n = 2,400);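 active = inhibition above the mean of all tested compounds plus 3 SD, cut at about 3% in these data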;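 note: 0% = DAX-1 transfected cells with DMSO and 100% = cells without DAX-1 with DMSO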
LXRb hcDAF ctr = activates human LXR-beta, counter-screen for hcDAF-12 agonists | activation, % at 6.8 µM | 3,400 tested, under 10 active | shares compounds with hcDAF-12 act | HEK293 Gal4-LXR tk-luc reporter, luminescence, 24 h; normalized: DMSO 0%, positive control 100% | AID 743027;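 active = mean percent activation of the reporter above a cutoff set as the average over tested compounds plus their standard deviation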
hcDAF12 conf = confirmation of H. contortus DAF-12 agonists; shares compounds with hcDAF-12 act; HEK293 hcDAF-12 lit1-tk-luc reporter, luminescence; % of Δ7-dafachronic acid response; activation, % at 6.8 µM; actives 61% (n = 3,400);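 active = mean activation across triplicate tests above the threshold derived from the earlier primary screen, cut at about 5.5% in these data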;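 note: 0% = DMSO only wells and 100% = 3 µM Δ7-dafachronic acid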
hgDAF12 conf = confirmation of H. glycines DAF-12 agonists | shares compounds with hgDAF-12 ag | HEK293 GAL4-hgDAF12 luciferase reporter, agonist mode; percent of butyrate response | actives 80% (n = 3,300) | activation, % at 6.8 µM;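 active = mean activation over triplicate wells above the hit cutoff derived from the earlier primary screen, cut at about 11% in these data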;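 note: 0% = DMSO low control and 100% = 2 mM sodium butyrate high control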
LXR ag 2 = counter-screen for DAF-12 agonists: agonists of human LXR-beta; AID 743051; shares compounds with hgDAF-12 ag; activation, % at 6.8 µM; HEK293 Gal4-LXR luciferase reporter, 24 h; 3,300 tested, under 10 active;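 active = mean activation of the triplicate above a set limit carried over from the primary screen, none filed active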
Starred values were filed as active, the others as inactive; x = no result shown. An excerpt weighted towards active compounds, which were near 4.8% of everything screened.

SMILES	hcDAF-12 act	ssDAF-12 act	hgDAF-12 ag	DAX1 inh-1	SMARCA2 act	DAX1 inh-2	DAX1 conf	SF1 mutant ctr	LXRb hcDAF ctr	hcDAF12 conf	hgDAF12 conf	LXR ag 2
Cc1nc(Nc2ccccc2)sc1-c1ccccc1	9.8*	1.1*	21*	3	5	6.7*	21*	9.8*	2	8.3*	21*	1
COC(=O)c1[nH]c2ccc(C)cc2c1NC(=O)NC1CCCCC1	0	-2	1	1	4	0	x	x	x	x	x	x
O=S(=O)(c1cccc(-c2n[nH]c(=S)o2)c1)N1CCOCC1	0	-1	-3	3	2	0	x	x	x	x	x	x
CC(=O)Nc1nc(C2COc3ccccc3O2)cs1 (centres undefined)	6.7*	0	14*	1	6	5.8*	11*	5.1*	1	6.1*	15*	1
CC1(c2ccc(OC(F)F)cc2)NC(=O)N(CC(=O)Nc2ccccc2)C1=O (centres undefined)	1	0	2	0	-2	1	x	x	x	x	x	x
O=C(c1ccccc1)n1ccc(-c2cnc(-c3ccccc3)s2)n1	7.7*	1.0*	18*	1	7	4.9*	13*	5.6*	2	7.1*	20*	1
Cc1ccc(C(=O)Nc2ccc(F)cc2F)o1	0	0	2	0	-2	0	x	x	x	x	x	x
CSc1cccc(NC(=O)c2nnn(Cc3ccccc3)c2N)c1	-2	-1	0	0	0	0	x	x	x	x	x	x
C(=N\NC1=Nc2cccc3cccc1c23)/c1ccccc1	18*	4.5*	23*	5.7*	6	6.6*	13*	9.5*	2	21*	27*	1
Cc1ccn2c(Cc3ccccc3)c(-c3ccc(Br)cc3)nc2c1	1	0	17*	2	3	8.4*	5.3*	1	x	x	2	0
Cc1cc(C)c2sc(NC(=O)C3=COCCO3)nc2c1	10*	0	21*	2	6	14*	9.5*	4.3*	1	5	17*	1
CCCCOc1ccc(-c2cnc3ccccc3n2)cc1	9.0*	0	23*	1	1	6.8*	14*	3.5*	2	6.4*	13*	1
C=CCc1cccc(CNc2nc3ccccc3n2CC)c1O	-1	-1	3	0	-1	-1	x	x	x	x	x	x
C[C@@H](CCCCC1(C)OCCO1)CCC(=O)N(c1ccccc1)c1ccccc1	-3	-1	-3	x	-5	-1	x	x	x	x	x	x
Cc1cc2c(cc1C)NC(=O)C(C)CN2 (centres undefined)	12*	3.0*	20*	3	4	5.7*	16*	7.9*	2	11*	14*	1
Cc1ccc(NC(=S)c2nc3ccccc3[nH]2)c(C)c1	6.8*	1.6*	24*	1	4	5.1*	17*	8.1*	2	13*	19*	1
CCOC(=O)C1=NS(=O)(=O)NC(C)=C1	0	-1	1	1	-3	1	x	x	x	x	x	x
